# Screening data (PubChem)
# AMA1-RON2 inh: inhibitors of Plasmodium falciparum AMA1-RON2 interaction; 0.2% of 360,000 active; AlphaScreen AMA1-biotinylated RON2 peptide binding; Potency, µM (top dose mostly 58.2 µM), for the others: at the highest dose activity change, negative = inhibition, hits mostly inhibitors; AID 720542;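 note: 0% = vehicle wells and -100% = peptide control; nearly all actives have a fitted effect of over 45% in size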
#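 AMA1 (3D7) with his tag at 25 nM final met compounds first, then biotinylated RON2 peptide at 25 nM; detection used donor plus acceptor beads, 10 µg/mL apiece, read by AlphaScreen after 30 min at room temperature.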
# NS1 inh: blocks influenza NS1 protein function; 0.4% of 270,000 active; Potency, µM (doses to about 46.1 µM), for inactives: top-dose activity, positive = more growth; calls by dose curve; note: actives are rising curves; nearly all actives have a fitted effect of over 50% in size
#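 Read-out: OD600 growth recovery of NS1-expressing budding yeast. Cells grown overnight at 30C in -URA glucose medium, washed, resuspended and diluted 1:100 in 2% galactose assay medium, pH 6.0. Same strain lacking NS1 served as positive control.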
# SARS PLP yeast: blocks SARS-CoV papain-like protease in a yeast assay. Potency, µM (highest dose often 32.9 µM), for inactives: top-dose activity, positive = growth rescue, actives largely listed as activators. S. cerevisiae expressing SARS-CoV PLpro, growth rescue. 0.19% of 330,000 active. AID 485353; calls by dose curve; note: 0% is about no effect; nearly all actives have a fitted effect of over 55% in size
# Pf growth 48h: inhibits P. falciparum growth in the first generation, 48 h. 5.9% of 310,000 active. P. falciparum luciferase growth in erythrocytes, 48 h. Potency, µM (top dose mostly 28.7 µM), inactives show top-dose activity change, negative = inhibition, actives largely listed as inhibitors; note: % is set by controls: 0 for no effect and ±100 for the full control effect
#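 Luciferase-expressing parasites in RBCs, 2% Hct / 0.1% parasitemia final; RPMI 1640 + 0.5% Albumax; 37 C, 5% CO2, one generation; luminescence read-out, lower signal = inhibition.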
# HCV inh: blocks hepatitis C virus; Huh7.5.1 HCVcc-Cre infection, luciferase reporter, 44 h; Potency, µM (series often up to 41.8 µM), for the others: top-dose activity change, negative = inhibition, hits mostly inhibitors; 3.4% of 340,000 active; note: % is set by controls: 0 for no effect and ±100 for the full control effect
#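 HCVcc-Cre virus at an moi near 0.5 was added right after compound to cells cultured 4 h from seeding (1,000 cells/well). Luciferase activity was determined 44 h later, 15 min after substrate addition at RT.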
# Pf growth 96h: P. falciparum growth inhibition at 96 hours | Potency, µM (highest dose often 28.7 µM), without a hit: at the top dose activity change, negative = inhibition, usual class: inhibitors | 6.9% of 320,000 active | P. falciparum luciferase reporter growth, 96 h; note: % is set by controls: 0 for no effect and ±100 for the full control effect
#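 Delayed-death screen, second-generation endpoint: infected erythrocytes, 2% hematocrit, 0.05% parasitemia final; 96 hours at 37 C, 5% CO2; luciferase detection reagent; luminescence decrease equals reduced growth.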
# Starred values were filed as active, the others as inactive; ? = inconclusive; . = no result shown; ! = not active in a repeat; [ ] = dose if it differs, or a comment. A selection: hits, their analogues and other compounds. The true share with any hit is near 12%. Unless noted, calls come from the whole dose curve; as a rule, active = well fitted curve in the direction sought with a large enough effect; inconclusive = small, poorly fitted or top-dose-only effect, or another doubt; inactive = no such curve, though single readings can be large; an effect the other way counts as inactive or inconclusive. Potency is the fitted concentration of half-maximal effect.
SMILES,AMA1-RON2 inh,NS1 inh,SARS PLP yeast,Pf growth 48h,HCV inh,Pf growth 96h
COc1ccccc1NC(=O)C1CCCN1S(=O)(=O)c1cccc2nsnc12 (configuration not stated),5%,4%,-6%,-1%,-13%,?
COc1ccc(NC(=O)Cn2c(=O)n(-c3ccc(CC(=O)NCc4ccco4)cc3)c(=O)c3ccccc32)cc1,3%,.,3%,19%,?,15%
COc1ccccc1-c1coc2c(CN3CCC(C)CC3)c(O)ccc2c1=O,29%,16%,1%,12µM*,6%,?
O=C(c1ccccc1NS(=O)(=O)c1ccc(F)cc1F)N1CCCCC1,-10%,.,-10%,.,2%,.
Cc1cc(C)c(C(=O)Nc2ccc(Br)c(C(F)(F)F)c2)c(C)c1,34%,-2%,-91%,13µM*,?,9.3µM*
CCCOC(=O)c1cccc(Nc2nc(-c3cccnc3)nc3ccccc23)c1,6%,-2%,6%,9.3µM*,?,0%
COc1cc(C(=O)Nc2ccc(NC(=O)C(C)C)nc2)cc(OC)c1OC,-1%,-5%,-1%,?,-4%,0%
COc1cc(C(=O)Nc2ccc(Nc3ccccc3)cc2)cc(OC)c1OC,?,8%,-4%,-6%,?,13µM*
COC(=O)Cn1c(CCC(=O)O)ccc1-c1ccccc1,-7%,5%,-5%,.,19%,8.3µM*
Cc1ccc(CNc2nc(N)c([N+](=O)[O-])c(NCCO)n2)cc1,-2%,-1%,0%,?,?,8.3µM*
CC(=O)O[C@H]1C(=O)[C@@]2(C)C([C@H](OC(=O)c3ccccc3)[C@]3(O)C[C@H](OC(=O)[C@H](O)[C@@H](NC(=O)c4ccccc4)c4ccccc4)C(C)=C1C3(C)C)[C@]1(OC(C)=O)CO[C@@H]1C[C@@H]2O (some centres not stated),.,-6%,.,.,.,.
O=[N+]([O-])c1ccc(CN2CC(N3CCC(Cc4ccccc4)CC3)CS2(=O)=O)cc1 (configuration not stated),-25%,.,.,.,.,.
Cc1nn(-c2ccccc2)c(Cl)c1C(=O)N1CCN(c2ncnc3c2cnn3-c2ccccc2)CC1,-11%,-33%,1%,?,2.2µM*,?
c1ccc(-c2nnc(CN3CCN(C(c4ccccc4)c4ccccc4)CC3)o2)cc1,62%,1%,-7%,-41%,-10%,9.3µM*
N#CC1(Cc2ccc(Cl)cc2)c2ccccc2C=CN1C(=O)c1ccccc1 (configuration not stated),-13%,-4%,-4%,.,-18%,?
O=C(c1cccs1)N1CCN=C1SCc1cccnc1,12%,10%,-3%,6%,-1%,66%
CCOC(=O)c1cnc2c(-c3ccccc3)c(-c3ccccc3)nn2c1C,1%,-6%,0%,?,-8%,25%
Cc1ccc(OCC(=O)Nc2cc(Cl)ccc2-n2cncn2)c(C)c1,-7%,.,.,.,.,.
Oc1c(N=NC(=S)Nc2ccccc2F)c2ccccc2n1Cc1ccc(F)cc1,17%,-1%,0%,2.1µM*,?,?
CN(C)S(=O)(=O)c1cc(NC(=O)C2=COCCO2)ccc1Cl,-1%,.,2%,-16%,23%,12µM*
O=C(Nc1ccc(SC(F)F)cc1)C1=COCCO1,10%,-4%,-10%,141%,-23%,1.7µM*
CC[C@@H](C)C(C(=O)N1CCN(C(=O)OC(C)(C)C)CC1)n1cc(-c2cn([C@@H](C)C(=O)N3CCN(C(=O)OC(C)(C)C)CC3)nn2)nn1 (some centres not stated),0%,-4%,-1%,?,?,?
NS(=O)(=O)c1ccc(NC(=O)c2cc(-c3cccs3)nc3ccccc23)cc1,-8%[2.32 µM],?,6%,26%,?,0.41µM*
O=C(O)/C=C/C(=O)c1ccc2c(c1)NC(=O)CO2,5%,.,0%,1.9µM*,9%,3.3µM*
Cc1ccc(C(=O)NS(=O)(=O)c2ccc(C)cc2)cc1,-11%,5%,1%,36%,8%,19%
SMILES,AMA1-RON2 inh,NS1 inh,SARS PLP yeast,Pf growth 48h,HCV inh,Pf growth 96h
COc1ccc(S(=O)(=O)NCc2cc(=O)n(C)c(=O)n2C)cc1F,-5%,-3%,0%,23%,10%,-1%
CCCCC(O)(CCCC)C(=O)NN(C(=O)c1cccnc1Cl)c1ccccc1,-2%,0%,0%,?,8%,-19%
CCOC(=O)n1c(=O)oc2cc(S(=O)(=O)N3CCCCC3)ccc21,-3%,-15%,-27%,?,2%,0.0029µM*
O=C(N1CCCCC1)N1CCN(C(c2ccccc2)c2ccccc2)CC1,-6%,-21%,-12%,.,-24%,8.3µM*
N#Cc1ccc(NC(=O)COC(=O)C2CCC2)cc1,8%,.,.,.,.,.
CCOc1ccc2[nH]c(=O)c(CN(Cc3cccs3)Cc3nnnn3C(C)(C)CC)cc2c1,-1%,-47%,-2%,8.3µM*,-35%,20%
CC1=C(/C=C/C(C)=C/C=C/C(C)=C/C(=O)Nc2ccc(O)cc2)C(C)(C)CCC1,-14%,?,-15%,12µM*,6.3µM*,?
Cc1cc(C(=O)CN2C(=O)C(=O)N(CCC3=CCCCC3)C2=O)c(C)n1C,20%[11.6 µM],.,-1%,.,21%,.
O=C(NC1CCCc2ccccc21)C1CCN(c2c(N3CCCC3)c(=O)c2=O)CC1 (configuration not stated),.,5%,.,.,.,.
CCn1cc(C2=NC(CC(C)C)CO2)c2ccccc21 (configuration not stated),-22%,-10%,-2%,-22%,10µM*,-13%
C=CCn1c(Cc2c[nH]c3ccccc23)n[nH]c1=S,56%,?,6%,13µM*,7%,-80%
Oc1ccc(Nc2nc(-c3ccccc3O)nc3ccccc23)cc1,0%,-83%,-12%,-15%,11µM*,?
CCN(CC)c1nc2ccccc2c(N)c1-c1ccccc1,-18%,5%,-2%,15µM*,?,-3%
C=CCOC(=O)C(C#N)c1nc2ccccc2nc1N1CCN(c2ccccc2OC)CC1 (configuration not stated),?,?,2%,5.9µM*,-22%,8.3µM*
O=C(c1ccccc1)N1CCN(c2ncnc3c2cnn3-c2ccccc2)CC1,0%,0%,-1%,?,10µM*,-26%
N#Cc1c(-c2ccccc2)nc(SCC(=O)Nc2ccccc2)[nH]c1=O,16%,-4%,-32%,9%,1%,-14%
Cc1ccc(CC2CC(=O)N(CCc3ccccc3)C2=O)cc1 (configuration not stated),4%,-11%,-2%,9%,-5%,13µM*
